Screening data (PubChem BioAssay)
Rows were chosen to be rich in hits. Some 2.3% of all compounds tested hit in one or more screens of this group.
M1 antag: antagonists of human M1 muscarinic receptor; P11229; CHO-K1 hM1, Fluo-8 calcium fluorescence, ACh EC80 antagonist; inhibition, % at 3 µM; actives 1.3% (n = 360,000); AID 588852;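 active = percent inhibition above its own plate's cutoff, namely the mean of that plate's compound wells plus 3 SD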;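 also: peak over basal fluorescence ratio during 140 s after agonist addition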
Target sequence (P11229 whole entry, looked up): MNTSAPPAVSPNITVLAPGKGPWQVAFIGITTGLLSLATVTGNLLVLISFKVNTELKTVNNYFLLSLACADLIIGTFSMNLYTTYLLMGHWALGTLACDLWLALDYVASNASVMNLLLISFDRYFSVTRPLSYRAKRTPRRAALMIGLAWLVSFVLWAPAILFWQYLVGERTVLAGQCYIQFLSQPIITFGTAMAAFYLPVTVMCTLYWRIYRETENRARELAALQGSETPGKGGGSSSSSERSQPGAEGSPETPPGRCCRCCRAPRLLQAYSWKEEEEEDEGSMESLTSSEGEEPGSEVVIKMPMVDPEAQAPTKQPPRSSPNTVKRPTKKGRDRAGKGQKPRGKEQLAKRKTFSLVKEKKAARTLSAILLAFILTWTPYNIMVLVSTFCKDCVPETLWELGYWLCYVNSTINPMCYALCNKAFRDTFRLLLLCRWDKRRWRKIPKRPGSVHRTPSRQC
CHO-K1 Ca ag: counter-screen for M1 agonists: effect in parental CHO-K1 cells; activation, % at 3 µM; Fluo-8 calcium fluorescence; scaled to maximal ATP response, vehicle zero; AID 602248; actives 0.48% (n = 360,000); in the data active = activation above about 15%;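 also: untransfected CHO-K1 host cells lacking M1 receptor as counterscreen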
M1 PAM parental: nonselective activator or artifact in parental CHO-K1 calcium assay | ATP EC20, Fluo-8 calcium fluorescence; 0% at ATP EC20, 100% at ATP max | activation, % at 3 µM | actives 0.02% (n = 360,000) | AID 602247;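 active = activation above the run cutoff, the mean activation of all test compounds plus 3 SD, cut at about 40% in these data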;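 also: peak over basal fluorescence ratio in a 140 s read after ATP addition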
M1 PAM: positive allosteric modulators of human M1 muscarinic receptor | actives 0.088% (n = 360,000) | AID 588819 | activation, % at 3 µM | P11229 | CHO-K1 hM1, Fluo-8 calcium fluorescence, ACh EC20; 0% = ACh EC20, 100% = maximal ACh; in the data active = activation above about 19%, passing the limit was not always enough
M1 ag: agonists of human M1 muscarinic receptor; CHO-K1 hM1, Fluo-8 calcium fluorescence, agonist mode; 0% DMSO, 100% acetylcholine EC100; activation, % at 3 µM; actives 0.33% (n = 360,000);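 active = activation above the run's mean compound activation plus 3 SD, cut at about 16% in these data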;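 also: peak over basal fluorescence ratio within a 140 s kinetic read after compound addition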
CHO-K1 Ca antag: M1 antagonist counterscreen hit in parental CHO-K1 cells. ATP-induced calcium, Fluo-8 fluorescence. inhibition, % at 3 µM. actives 0.6% (n = 360,000). AID 602250;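 active = inhibition above a per-plate cutoff, the plate's mean sample inhibition plus 3 SD, cut at about 24% in these data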
Of the large screens only hits and unclear results are named; the others gave an inactive call.

CCc1ccccc1NC(=O)COC(=O)C1CC(=O)N(c2ccc(F)cc2)C1 (stereo unspecified)	CHO-K1 Ca antag 29
Cc1noc(C)c1CSCC(=O)OCC(=O)Nc1ccc(OC(F)(F)F)cc1	none
Cc1cc(C)c(S(=O)(=O)c2ccccc2C)c(OCCN(C)C)n1	none
O=[N+]([O-])c1ccc(C[n+]2ccc(Cc3ccccc3)cc2)cc1	M1 antag 28
Cc1[nH]c2ccccc2c1C(=O)CN1C(=O)NC2(CC(C)CC(C)(C)C2)C1=O (stereo unspecified)	CHO-K1 Ca ag 35.4
COC(=O)c1ccc(CN2CCN(C3CCCC3)C(CCO)C2)cc1 (stereo unspecified)	M1 antag 92
N/C(=N\OCc1ccc([N+](=O)[O-])cc1)c1ccncc1	CHO-K1 Ca antag 29.8
CCOC(=O)C1CC2=C(CC(C)(C)CC2=O)N(CCOC)C1=O (stereo unspecified)	none
Cc1nn(CC(=O)NCCc2ccco2)c(=O)c2nn(-c3ccccc3)c(C)c12	none
COc1ccc(OCC(=O)OC2CCN(C)CC2)cc1	none
COc1ccc(C2C3=C(COC3=O)Oc3cc4c(cc32)OCO4)cc1OC (stereo unspecified)	M1 PAM 29
Cc1nn(C)cc1C(C)NCc1c(C(=O)N2CCCCCCC2)nc2ccc(Cl)cn12 (stereo unspecified)	none
CN(Cc1nccn1C)C(=O)c1ccc(OC2CCN(CCc3ccccc3)CC2)cc1	M1 antag 47
Cc1ccc2c(C)c(C(=O)N3CCC(C(N)=O)(N4CCCCC4)CC3)oc2c1C	none
CC(C)=CCCC(C)NC(=O)NC1CCCCC1 (stereo unspecified)	CHO-K1 Ca antag 25 (no result: M1 antag)
CCCN1CCc2c(sc(NC(=S)NC(=O)c3ccccc3)c2C#N)C1	CHO-K1 Ca ag 46.0, M1 ag 36.9
COc1ccc(C)cc1NC(=O)c1cc(S(=O)(=O)N2CCOCC2)cn1C	none
COc1cc(C(=O)OCC(=O)c2c(N)n(C)c(=O)n(C)c2=O)ccc1OCCC(C)C	none
Cc1cccc(N=C2C(=O)Nc3c(Cl)cccc32)c1	none
OC(CN1CCN(c2cccc(C(F)(F)F)c2)CC1)c1c[nH]c2ccccc12 (stereo unspecified)	CHO-K1 Ca antag 29.8
O=C(Nc1ccc(Cl)cc1)Nc1ccc2c(c1)OCO2	M1 antag 36
COc1ccc(NC(=O)CCN2CCN(S(=O)(=O)c3ccc(Br)cc3)CC2)cc1	none
COC(=O)c1ccc(CN2C(=O)NC(Cc3c[nH]c4ccccc34)C2=O)cc1 (stereo unspecified)	CHO-K1 Ca ag 15
Cc1cccc(C)c1NC(=O)/C(C#N)=C/c1ccc(-c2ccc(C(=O)O)cc2)o1	none
O=C(CSc1ccc(Cl)cc1)N1N=CCC1c1ccccc1 (stereo unspecified)	none
CCCCn1c(N)c(N(CCOC)C(=O)c2ccc3c(c2)C(=O)N(c2ccccc2C)C3=O)c(=O)[nH]c1=O	M1 antag 33
COc1cc(C(=O)NCC(c2cccs2)N2CCOCC2)ccc1OCc1ccccc1 (stereo unspecified)	CHO-K1 Ca antag 27
CC1(C)O[C@@H]2[C@H](O1)[C@@H](COS(=O)(=O)O)O[C@H]2n1c(=S)[nH]c2c(=O)[nH]c(N)nc21	none
CN1C(=S)N(c2cccnc2)C(=O)/C1=C\c1ccc(N(C)C)cc1	M1 antag 44, CHO-K1 Ca ag 21, M1 ag 39
O=C(Nc1ccc(Br)c(C(F)(F)F)c1)c1ccccc1	none
Cc1ccc(NC(=O)COc2nsnc2N2CCOCC2)cc1Cl	none
CC(=O)N1Cc2cc(C(=O)NCC(F)(F)F)nc(-c3cccc(-c4cc5ccccc5o4)c3)c2[C@H]1CCO	none (no result: M1 antag, M1 PAM, M1 ag)
O=C(CSc1nc2c(c(=O)n1-c1ccccc1)SCC2)NCC1CCCO1 (stereo unspecified)	none
COc1ccc(C2=NN(C(=O)CCC(=O)O)C(c3ccccc3)C2)cc1 (stereo unspecified)	none
OC(COC(c1ccccc1)c1ccccc1)CN1CCc2ccccc2C1 (stereo unspecified)	none
O=C(O)CCCC(=O)N1N=C(c2ccccc2)CC1c1ccc2c(c1)OCO2 (stereo unspecified)	none
COc1ccc(CN2CCCC(C(=O)Nc3cccc(-n4cccn4)c3)C2)cc1 (stereo unspecified)	none
Nc1nc(Nc2cccc(F)c2)nc(NCCO)c1[N+](=O)[O-]	CHO-K1 Ca ag 15
COC(=O)C(Cc1ccc(OC(=O)c2ccc(C(F)(F)F)cc2)cc1)N1Cc2ccccc2C1=O (stereo unspecified)	M1 antag 36, CHO-K1 Ca antag 25
Cc1cc(C)c(S(=O)(=O)NC(CC(=O)O)c2cccc([N+](=O)[O-])c2)c(C)c1 (stereo unspecified)	CHO-K1 Ca antag 25.0
